Bioassay records deposited in PubChem BioAssay by National Center for Advancing Translational Sciences (NCATS).
Only some compounds are listed: those with a hit (about 5.4% of all), similar ones and a draw of the others.
Marburg entry inh: inhibitors of Marburg virus binding or cell entry. Potency, µM (top dose mostly 37.8 µM), for inactives: top-dose activity change, negative = inhibition, hits mostly inhibitors. AID 540276. 300,000 compounds, 1.8% hits. Marburg virus pseudotyped entry inhibition, cell reporter; calls by dose curve; tested in HEK293 cells
FMDV antiviral: foot and mouth disease virus antiviral activity; FMDV antiviral cell-based qHTS; 410,000 compounds, 1.2% hits; Potency, µM (series often up to 57.9 µM), for inactives: at the top dose activity change, negative = inhibition, hits mostly inhibitors; AID 1159524; calls by dose curve; tested in HEK293T cells; further: read-out not given here; nearly all actives have a fitted effect of over 45% in size
Lassa entry inh: blocks Lassa virus binding to or entry into cells | Lassa virus pseudotype entry inhibition, cell reporter | Potency, µM (titrated, usually from 37.9 µM), without a hit: top-dose activity change, negative = inhibition, actives largely listed as inhibitors | 300,000 compounds, 1.2% hits | AID 540256; calls by dose curve; tested in HEK293 cells; further: nearly all actives have a fitted effect of over 50% in size
VACV mCherry inh: vaccinia inhibition (mCherry reporter); Vaccinia virus mCherry reporter infection, fluorescence; Potency, µM (doses to about 36.5 µM), for inactives: at the highest dose activity change, negative = inhibition, actives largely listed as inhibitors; 310,000 compounds, 0.63% hits; AID 720579; calls by dose curve; tested in A549 cells; further: nearly all actives have a fitted effect of over 35% in size
Sm TGR inh: blocks Schistosoma mansoni thioredoxin glutathione reductase. Potency, µM (titrated, usually from 114 µM), for the others: at the top dose activity change, negative = inhibition, usual class: inhibitors. purified TGR, DTNB reduction, TNB absorbance 405 nm. 360,000 compounds, 3% hits; active means well fitted inhibition curve with a large enough effect; inconclusive means small, poorly fitted or top-dose-only effect; inactive means no such curve, though single readings can be large or run the other way; further: nearly all actives have a fitted effect of over 60% in size
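TGR 20 nM + NADPH 100 uM (dispensed conc.), cpd preinc 15 min RT; start with NADPH (500 uM addition) then DTNB (15 mM addition). Kinetic TNB absorbance, 405 nm filter. Four-parameter Hill fit across titration.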
Vaccinia Venus: inhibitors of vaccinia virus (Venus reporter); Potency, µM (series often up to 36.5 µM), without a hit: at the top dose activity change, negative = inhibition, usual class: inhibitors; Vaccinia virus Venus reporter expression, fluorescence; 330,000 compounds, 0.46% hits; AID 720580; calls by dose curve; tested in A549 cells; further: nearly all actives have a fitted effect of over 30% in size
The depositor's hits bear a star; i = inactive; ? = inconclusive; nt = no result given; ! = a repeat was not active; [ ] = remark or other dose. On the % scale 0 is the no-effect control and ±100 the full control effect; potency means the concentration at half of the fitted maximal effect.

SMILES | Marburg entry inh | FMDV antiviral | Lassa entry inh | VACV mCherry inh | Sm TGR inh | Vaccinia Venus
CCN(CC)C(=O)CN(c1cc2c(cc1OC)oc1ccccc12)S(=O)(=O)c1ccccc1 | 10µM* | 16% | ? | nt | 19% | ?
O=S(=O)(NCC(c1ccco1)N1CCN(c2ccc(F)cc2)CC1)c1cc(F)ccc1F (configuration not stated) | nt | ? | ? | -2% | -1% | -13%
O=C(COC(=O)/C=C/c1ccc(Br)o1)Nc1ccccc1F | nt | nt | nt | nt | 79µM* | nt
O=C(/C=C/Nc1ccc(F)cc1F)c1cccs1 | ? | 20µM* | 1.4µM* | -9% | -10% | 3%
Cc1ccc2c(=O)cc(C(=O)N(Cc3ccc(N(C)C)cc3)C3CCS(=O)(=O)C3)oc2c1 (configuration not stated) | -10%[46.1 µM] | -14% | -21%[46.1 µM] | -5% | 4% | -4%
C=CC(C1=CC(=O)C(OC)=C(OC)C1=O)c1ccccc1 (configuration not stated) | nt | 25µM* | nt | ? | nt | ?
C=CCOC(=O)N[C@H](c1ccc2ccccc2c1)[C@H](C)C=CCC(=O)OC | -4%[14.2 µM] | nt | ? | nt | nt | nt
CCN(CC)CC(=O)Nc1ccc2c(c1)N(C(=O)CN(CC)CC)c1ccccc1CC2 | 8.2µM* | nt | ? | i | -5% | -10%
O=C(NCc1ccco1)c1ccc(Cn2cc([N+](=O)[O-])cn2)o1 | 6% | 8% | 1% | nt | 51% | nt
COc1ccc(-c2nc3ccccc3c(=O)[nH]2)cc1 | 13µM* | 17% | ? | -12% | -25% | -4%
Cc1ccc(SCc2nc(-c3ccc(C(=O)NCc4ccccc4Cl)cc3)oc2C)cc1 | nt | -22% | ? | -15% | -18% | -14%
COc1ccc(NC(=O)c2oc3ccccc3c2NC(=O)Cc2cccs2)c(OC)c1 | -1%[46.1 µM] | 0% | ? | -15% | -3% | -16%
COC(=O)c1c(OCc2ccccn2)cc(=O)n2c1CCN(Cc1cccc(C(F)(F)F)c1)CC2 | nt | -15% | nt | -23% | nt | -18%
O=C(OCCCc1cc2ccccc2c(=O)o1)c1ccc(F)cc1 | nt | -20% | nt | i | 35µM* | -7%
CCCNC(=O)CSc1nc2nc(C)c(Cc3ccccc3Cl)c(C)n2n1 | 4%[46.1 µM] | -12% | -3%[46.1 µM] | -6% | 6% | -16%
Cc1ccsc1C(=O)NCCC(c1ccccc1)c1ccccc1 | 13µM* | -8% | ? | -18% | -3% | -14%
C/C(=N/O)C(=O)NCCCn1ccnc1 | 20%[46.1 µM] | nt | nt | nt | nt | nt
COc1ccc(NC(=O)C2CC(=O)n3cnnc3S2)cc1 (configuration not stated) | 1% | 5% | 3% | -4% | 0.28µM* | -10%
O=c1[nH]c(=O)n([C@H]2C[C@H](O)[C@@H](CO)O2)cc1/C=C/Br | -39% | nt | nt | nt | nt | nt
CCOc1ccccc1C(=O)N1CCc2cc(OC)c(OC)cc2C1COc1ccc(OC)cc1 (configuration not stated) | nt | -29% | -19%[46.1 µM] | 3% | -1% | 4%
COc1ccc(OC)c([C@H](O)c2coc3ccc(O)c(CN4CCOCC4)c23)c1 | 16% | nt | nt | nt | nt | nt
CCCCC(=O)NC(Nc1sc2c(c1C(N)=O)CCCC2)(C(=O)OCC)C(F)(F)F (configuration not stated) | -8% | -26% | 2% | i | -15% | -6%
CCN1CCN(c2ccc(S(=O)(=O)N3CCCCC3)cc2NC(=O)/C=C/c2ccc(Cl)cc2)CC1 | ? | -19% | 18µM* | ? | nt | ?
Nc1c(-c2nc(-c3ccccc3)cs2)c2ccccn2c1C(=O)c1ccc2c(c1)OCO2 | ? | 27% | ? | -27% | -8% | -18%
Cc1ccc(Nc2cc(C)nc3c(C)cccc23)cc1 | 10µM* | -13% | 3%[46.1 µM] | ? | -18% | -15%
Cc1cc(C)c(S(=O)(=O)N2Cc3ccccc3-n3nncc3C2)c(C)c1 | nt | 22µM* | nt | -18% | nt | -22%
CCNC(=S)Nc1cccc(S(=O)(=O)NC2=NCCC2)c1 | 5%[46.1 µM] | 7% | 19% | -3% | -28% | -2%
Cc1ccc(-c2nc(S(=O)(=O)c3ccc(C)cc3)c(SCC(N)=O)o2)cc1 | ? | 15% | ? | ? | -14% | -9%
Cc1ccc2c(CC(=O)N3CCOc4ccc(CN5CCOCC5)cc4C3)cc(=O)oc2c1 | nt | 1% | nt | -12% | nt | -6%
